Entries with a potency or affinity are not part of this list. Inconclusive results are not listed. A number with no mark means an inactive call.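 Rule for the calls: active = samples whose fitted half-maximal inhibition concentration is no more than ten times the top valid dose tested; inconclusive = flat response between -70 and -30, or invalid curve fit; inactive = flat within 30 of zero, potency above limit, or signal rising.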
Target: Trypsin (Sus scrofa) (UniProt P00761)
Assay: porcine trypsin inhibitors, dose response, selectivity assay for Rce1 protease inhibitor project, biochemical, quenched peptide fluorescence, cherry-pick (AID 488789)
Conditions: quenched peptide cleavage fluorescence; series mostly up to 10 µM; activity change, negative = inhibition: at the top concentration

Sequence of Trypsin (Sus scrofa) (P00761 whole entry, looked up): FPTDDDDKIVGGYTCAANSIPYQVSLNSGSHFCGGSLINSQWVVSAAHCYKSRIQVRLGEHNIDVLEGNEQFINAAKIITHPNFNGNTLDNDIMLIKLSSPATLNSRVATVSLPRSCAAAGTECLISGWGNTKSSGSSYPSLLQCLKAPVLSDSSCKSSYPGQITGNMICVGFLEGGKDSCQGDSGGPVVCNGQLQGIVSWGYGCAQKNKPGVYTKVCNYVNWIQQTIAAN

| Compound | activity change, negative = inhibition |
| --- | --- |
| O=[N+]([O-])c1ccc(C[n+]2c(-c3ccccc3)cc(-c3ccccc3)cc2-c2ccccc2)cc1 | 87.5% |
| Cc1nccc2c1[nH]c1ccccc12 | 5.43% |
| CC(=O)OCC[N+](C)(C)C | 3.93% |
| Clc1ccc(C[n+]2c(-c3ccccc3)cc(-c3ccccc3)cc2-c2ccccc2)cc1 | 8.29% |
| C=CCn1c(O)c(C(CC)=Nc2ccc(N(CC)CC)cc2)c(=O)[nH]c1=O | 11.1% |
| CN1CCN(c2ccc([N+](=O)[O-])c(Sc3nncn3C)c2)CC1 | 6.55% |
| CCOC(=O)[C@@H]1[C@H]2COc3ccc(Br)cc3[C@@H]2N2C(=O)N(c3cccc(C)c3)C(=O)[C@]12C | 3.99% |
| Cc1ccnc(-n2c(-c3ccco3)nc3ccccc3c2=O)c1 | -2.18% |
| CN1CC(C(=O)c2ccc(Cl)cc2)C(c2ccc(Cl)cc2Cl)C1 (stereo not drawn) | 6.7% |
| Cc1ccc(-c2cc(-c3ccccc3)cc(-c3ccccc3)[n+]2-c2ccccc2)cc1 | -4.16% |
| CCOc1ccc(C2C(C#N)=C(N)Oc3c2c(=O)oc2ccccc32)cc1 (stereo not drawn) | 13.7% |
| C=CC[N+]1(C)CC[C@]23c4c5ccc(O)c4O[C@H]2C(=O)CC[C@@]3(O)[C@H]1C5 (stereo partly drawn) | 11.1% |
| c1ccc(CCCN2CCN(CCOC(c3ccccc3)c3ccccc3)CC2)cc1 | 10.9% |
